Test results: the supplement of paper PMC10849652
About 8,800 targets were measured; listed, in parts, are those with a hit and a random draw of the rest. About 0.5% of all pairs of compound and target were hits. Values without a mark were called inactive.

Key:
Test in all cases: log2 fold change, soluble protein after heating vs DMSO (PISA); higher = thermal stabilisation; K562 lysate, 10 uM; active = over 0.2 and 3.5 SD of the protein, either way, in both replicates (recomputed)
[1] = compound: C=CC(=O)N1CCC[C@@H](n2nc(-c3ccc(Oc4ccccc4)cc3)c3c(N)ncnc32)C1 [ibrutinib]
Outline: (§1)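 Thermal stability, expressed as log-two fold change relative to solvent controls, is given from duplicates. Crude K562 extract in PBS pH 7.4 with 1 mM MgCl2, at 1 mg/mL protein, was treated with 10 μM compound for 30 min and heated in aliquots for 3 min across 48°C-58°C. After pooling, adjustment to 0.5% NP-40 at 4°C and centrifugation at 21,000xg for 90 min, supernatant protein was measured by TMTpro 16plex LC-MS/MS with channel sums equalised.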

[2] = compound: CC(=O)c1cnc2ccc(-c3cc(Cl)c(O)c(Cl)c3)nc2c1N[C@H]1CC[C@H](CN(C)C)CC1
Outline: as §1

[3] = compound: CC(C)(C)Cn1c(N)nc2ccc(-c3[nH]c(C(C)(C)C)nc3-c3ccc(F)cc3)nc21 [ralimetinib]
Outline: as §1

[4] = compound: CC(C)(O)CC(=O)NCCn1ccc2ncnc(Nc3ccc(Oc4cccc(C(F)(F)F)c4)c(Cl)c3)c21
Outline: as §1

[5] = compound: CC(C)C1=C2N=C(C=C(N2N=C1)NCC3=CC=CC=C3)NCCCCCCN
Outline: as §1

[6] = compound: CC1=C(C(CC(=O)N1)C2=CC=C(C=C2)C(F)(F)F)C(=O)NC3=C(C=C4C(=C3)C=NN4)F
Outline: as §1

[7] = compound: CC1=C(C2=C(C=C1)C(=O)C3=CC=CC=C3N2CCCN)C
Outline: as §1

[8] = compound: CC1=C(C=C(C=C1)NC(=O)C2=CC(=CC=C2)C(C)(C)C#N)NC3=CC4=C(C=C3)N=CN(C4=O)C
Outline: as §1

[9] = compound: CC1=C(C=C(C=C1)NC(=O)C2=CC(=CC=C2)N(C)C)NC(=O)C3=CC=C(C=C3)O
Outline: as §1

[10] = compound: CC1=CC=C(C=C1)SC2=C3C=C(SC3=CN=C2)C(=O)N
Outline: as §1

[11] = compound: CCCS(=O)(=O)Nc1ccc(F)c(C(=O)c2c[nH]c3ncc(-c4ccc(Cl)cc4)cc23)c1F [vemurafenib]
Outline: as §1

[12] = compound: CCCS(=O)(=O)Nc1ccc(F)c(C(=O)c2c[nH]c3ncc(Cl)cc23)c1F
Outline: as §1

[13] = compound: CCN(CCCOc1ccc2c(Nc3cc(CC(=O)Nc4cccc(F)c4)[nH]n3)ncnc2c1)CCOP(=O)(O)O [barasertib]
Outline: as §1

[14] = compound: CC[C@@H]1C(=O)N(C)c2cnc(Nc3ccc(C(=O)NC4CCN(C)CC4)cc3OC)nc2N1C1CCCC1
Outline: as §1

[15] = compound: CC[C@@H]1C(=O)N(C)c2cnc(Nc3ccc(C(=O)N[C@H]4CC[C@H](N5CCN(CC6CC6)CC5)CC4)cc3OC)nc2N1C(C)C [volasertib]
Outline: as §1

[16] = compound: CCn1c(C(=O)N(C2CC2)C2CC2)cc2c3c(ncn3C)c(Nc3cc(C)n(C)n3)nc21
Outline: as §1

[17] = compound: CCn1cc(-c2ccnc3[nH]c(-c4cccc(CN(C)C)c4)cc23)c(-c2ccc(NC(=O)N(C)C)cc2)n1
Outline: as §1

[18] = compound: CN1CCC(CNc2ccc3ncc(-c4cccc(OC(F)(F)F)c4)n3n2)CC1
Outline: as §1

[19] = compound: CN1CCN(CCOc2cc(OC3CCOCC3)c3c(Nc4c(Cl)ccc5c4OCO5)ncnc3c2)CC1 [saracatinib]
Outline: as §1

[20] = compound: CN1CCN(c2nc(C3=C(c4c[nH]c5ccccc45)C(=O)NC3=O)c3ccccc3n2)CC1 [sotrastaurin]
Outline: as §1

UniProt Q9BV86, sequence (Q9BV86 whole entry, looked up): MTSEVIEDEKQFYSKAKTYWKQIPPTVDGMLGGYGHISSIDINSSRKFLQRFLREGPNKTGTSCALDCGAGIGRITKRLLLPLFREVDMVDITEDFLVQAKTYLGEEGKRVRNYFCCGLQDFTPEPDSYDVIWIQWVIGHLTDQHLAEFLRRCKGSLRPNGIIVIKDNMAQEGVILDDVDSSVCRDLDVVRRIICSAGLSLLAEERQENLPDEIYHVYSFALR
UniProt O60313, sequence (O60313 whole entry, looked up): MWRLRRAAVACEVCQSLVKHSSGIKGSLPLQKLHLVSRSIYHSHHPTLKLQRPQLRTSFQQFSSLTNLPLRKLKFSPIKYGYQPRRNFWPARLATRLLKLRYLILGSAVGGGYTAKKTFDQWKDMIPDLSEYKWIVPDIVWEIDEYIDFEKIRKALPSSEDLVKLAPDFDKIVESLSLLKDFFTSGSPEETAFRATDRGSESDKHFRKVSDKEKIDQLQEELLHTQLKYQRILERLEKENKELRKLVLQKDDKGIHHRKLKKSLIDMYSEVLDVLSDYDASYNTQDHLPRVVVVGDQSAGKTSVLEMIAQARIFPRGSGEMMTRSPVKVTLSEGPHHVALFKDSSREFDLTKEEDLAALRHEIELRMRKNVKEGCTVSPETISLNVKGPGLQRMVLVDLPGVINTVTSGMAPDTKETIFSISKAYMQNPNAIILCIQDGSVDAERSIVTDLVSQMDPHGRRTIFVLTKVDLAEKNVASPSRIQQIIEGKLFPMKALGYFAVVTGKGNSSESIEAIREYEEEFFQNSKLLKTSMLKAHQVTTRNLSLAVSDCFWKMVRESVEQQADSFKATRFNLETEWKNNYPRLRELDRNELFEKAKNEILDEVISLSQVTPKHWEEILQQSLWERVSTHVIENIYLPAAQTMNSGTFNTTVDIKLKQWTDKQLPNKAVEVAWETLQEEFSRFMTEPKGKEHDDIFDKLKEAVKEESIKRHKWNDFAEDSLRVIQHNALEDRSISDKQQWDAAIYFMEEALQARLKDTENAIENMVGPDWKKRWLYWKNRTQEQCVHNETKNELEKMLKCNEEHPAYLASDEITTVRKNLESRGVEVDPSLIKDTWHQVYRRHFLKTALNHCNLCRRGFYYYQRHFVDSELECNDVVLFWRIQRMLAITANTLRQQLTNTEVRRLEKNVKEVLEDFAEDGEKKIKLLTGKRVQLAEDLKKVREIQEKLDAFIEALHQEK
UniProt P04150, sequence (P04150 whole entry, looked up): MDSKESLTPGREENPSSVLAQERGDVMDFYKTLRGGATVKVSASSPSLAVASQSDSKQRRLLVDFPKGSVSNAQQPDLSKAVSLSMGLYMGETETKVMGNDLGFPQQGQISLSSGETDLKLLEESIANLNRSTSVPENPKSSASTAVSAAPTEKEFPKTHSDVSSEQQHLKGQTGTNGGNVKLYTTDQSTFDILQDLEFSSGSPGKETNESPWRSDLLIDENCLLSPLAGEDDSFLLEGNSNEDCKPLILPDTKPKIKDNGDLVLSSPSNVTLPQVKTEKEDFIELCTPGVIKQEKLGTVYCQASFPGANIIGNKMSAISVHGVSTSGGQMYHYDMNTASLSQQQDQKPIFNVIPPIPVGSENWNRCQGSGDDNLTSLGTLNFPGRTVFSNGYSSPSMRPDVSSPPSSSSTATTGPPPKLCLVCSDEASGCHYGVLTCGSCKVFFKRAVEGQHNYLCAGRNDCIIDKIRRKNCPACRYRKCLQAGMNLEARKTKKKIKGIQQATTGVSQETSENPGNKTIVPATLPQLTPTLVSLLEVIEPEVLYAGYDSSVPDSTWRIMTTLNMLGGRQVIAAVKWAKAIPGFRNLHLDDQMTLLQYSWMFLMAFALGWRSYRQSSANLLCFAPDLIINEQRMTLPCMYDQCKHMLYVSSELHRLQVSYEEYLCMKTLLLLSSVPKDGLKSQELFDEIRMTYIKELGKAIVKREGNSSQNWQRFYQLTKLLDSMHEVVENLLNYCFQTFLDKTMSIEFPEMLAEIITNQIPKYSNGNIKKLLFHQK
UniProt Q8NCF5, sequence (Q8NCF5 whole entry, looked up): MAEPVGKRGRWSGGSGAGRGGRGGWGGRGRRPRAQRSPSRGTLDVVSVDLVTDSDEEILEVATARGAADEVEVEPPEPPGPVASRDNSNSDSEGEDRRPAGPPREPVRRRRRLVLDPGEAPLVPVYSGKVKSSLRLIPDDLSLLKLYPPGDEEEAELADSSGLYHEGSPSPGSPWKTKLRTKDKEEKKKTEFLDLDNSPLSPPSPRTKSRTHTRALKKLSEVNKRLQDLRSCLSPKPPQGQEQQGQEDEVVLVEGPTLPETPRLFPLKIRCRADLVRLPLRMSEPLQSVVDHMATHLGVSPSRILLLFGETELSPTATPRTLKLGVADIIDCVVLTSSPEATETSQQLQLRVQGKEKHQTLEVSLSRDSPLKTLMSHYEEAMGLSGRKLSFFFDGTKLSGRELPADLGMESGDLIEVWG
UniProt Q8TEM1, sequence (Q8TEM1 whole entry, looked up): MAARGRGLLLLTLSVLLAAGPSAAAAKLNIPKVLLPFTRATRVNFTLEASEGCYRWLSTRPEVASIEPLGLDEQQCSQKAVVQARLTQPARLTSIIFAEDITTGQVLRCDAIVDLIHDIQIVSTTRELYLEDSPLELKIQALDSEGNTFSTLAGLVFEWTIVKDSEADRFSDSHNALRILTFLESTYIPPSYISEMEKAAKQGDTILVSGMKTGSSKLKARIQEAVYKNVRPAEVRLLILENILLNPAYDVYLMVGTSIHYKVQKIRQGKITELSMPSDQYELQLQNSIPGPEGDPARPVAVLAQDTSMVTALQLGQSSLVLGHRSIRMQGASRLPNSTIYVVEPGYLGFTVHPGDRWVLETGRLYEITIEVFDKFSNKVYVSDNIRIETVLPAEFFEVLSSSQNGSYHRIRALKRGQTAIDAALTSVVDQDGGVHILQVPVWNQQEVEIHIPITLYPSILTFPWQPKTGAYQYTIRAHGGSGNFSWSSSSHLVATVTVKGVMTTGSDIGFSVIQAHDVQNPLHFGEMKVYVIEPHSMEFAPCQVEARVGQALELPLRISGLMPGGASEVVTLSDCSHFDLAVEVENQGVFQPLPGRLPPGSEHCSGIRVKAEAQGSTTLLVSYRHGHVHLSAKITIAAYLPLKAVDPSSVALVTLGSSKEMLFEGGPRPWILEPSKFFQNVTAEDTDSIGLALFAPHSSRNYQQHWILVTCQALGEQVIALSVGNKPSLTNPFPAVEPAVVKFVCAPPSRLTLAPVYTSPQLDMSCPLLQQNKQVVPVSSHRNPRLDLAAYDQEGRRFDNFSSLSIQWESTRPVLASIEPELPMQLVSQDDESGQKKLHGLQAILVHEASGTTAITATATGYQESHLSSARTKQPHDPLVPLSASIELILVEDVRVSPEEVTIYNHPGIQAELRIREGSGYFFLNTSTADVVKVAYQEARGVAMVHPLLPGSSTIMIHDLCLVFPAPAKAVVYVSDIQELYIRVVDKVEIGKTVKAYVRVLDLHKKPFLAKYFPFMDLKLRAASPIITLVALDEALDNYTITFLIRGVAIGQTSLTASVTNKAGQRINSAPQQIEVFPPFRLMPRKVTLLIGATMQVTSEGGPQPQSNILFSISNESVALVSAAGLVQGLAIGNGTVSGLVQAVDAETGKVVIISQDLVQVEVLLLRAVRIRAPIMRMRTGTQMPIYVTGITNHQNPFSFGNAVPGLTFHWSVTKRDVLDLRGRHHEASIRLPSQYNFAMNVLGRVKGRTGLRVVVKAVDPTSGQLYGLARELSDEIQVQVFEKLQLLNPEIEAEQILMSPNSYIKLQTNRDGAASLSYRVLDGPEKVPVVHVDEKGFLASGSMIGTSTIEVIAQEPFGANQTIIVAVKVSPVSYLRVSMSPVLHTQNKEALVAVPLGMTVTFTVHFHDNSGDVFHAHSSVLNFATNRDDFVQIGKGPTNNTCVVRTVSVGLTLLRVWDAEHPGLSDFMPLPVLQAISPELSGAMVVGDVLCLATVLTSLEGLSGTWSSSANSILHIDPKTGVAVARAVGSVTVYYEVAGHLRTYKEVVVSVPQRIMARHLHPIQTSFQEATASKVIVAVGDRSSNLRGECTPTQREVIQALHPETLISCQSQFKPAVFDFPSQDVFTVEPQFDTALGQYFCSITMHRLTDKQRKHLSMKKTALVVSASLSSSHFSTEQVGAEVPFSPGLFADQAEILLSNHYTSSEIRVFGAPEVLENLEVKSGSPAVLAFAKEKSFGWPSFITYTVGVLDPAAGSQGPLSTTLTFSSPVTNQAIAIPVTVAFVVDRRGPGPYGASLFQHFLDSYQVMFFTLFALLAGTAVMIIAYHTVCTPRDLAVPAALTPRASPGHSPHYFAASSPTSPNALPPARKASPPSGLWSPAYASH
UniProt Q15653, sequence (Q15653 whole entry, looked up): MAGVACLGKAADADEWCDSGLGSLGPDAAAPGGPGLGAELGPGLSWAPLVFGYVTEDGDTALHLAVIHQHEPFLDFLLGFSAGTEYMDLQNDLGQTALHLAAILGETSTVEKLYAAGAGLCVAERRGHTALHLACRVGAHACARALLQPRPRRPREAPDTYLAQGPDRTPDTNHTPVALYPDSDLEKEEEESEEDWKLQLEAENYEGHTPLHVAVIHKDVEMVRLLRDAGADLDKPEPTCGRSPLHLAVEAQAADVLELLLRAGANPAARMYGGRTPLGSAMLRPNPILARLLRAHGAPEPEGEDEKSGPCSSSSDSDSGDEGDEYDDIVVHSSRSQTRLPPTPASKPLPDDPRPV
UniProt Q9ULX3, sequence (Q9ULX3 whole entry, looked up): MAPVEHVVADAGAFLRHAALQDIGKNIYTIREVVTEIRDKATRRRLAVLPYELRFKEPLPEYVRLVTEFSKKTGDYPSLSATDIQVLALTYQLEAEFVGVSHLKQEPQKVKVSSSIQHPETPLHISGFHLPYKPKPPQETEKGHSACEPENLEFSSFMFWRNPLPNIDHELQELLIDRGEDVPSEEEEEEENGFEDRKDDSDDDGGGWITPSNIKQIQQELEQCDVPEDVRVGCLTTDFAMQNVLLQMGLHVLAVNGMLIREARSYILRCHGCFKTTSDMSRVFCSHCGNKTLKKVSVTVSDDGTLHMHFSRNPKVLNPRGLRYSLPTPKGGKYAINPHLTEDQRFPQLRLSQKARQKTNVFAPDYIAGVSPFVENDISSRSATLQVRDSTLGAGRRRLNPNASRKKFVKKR

Target	log2 fold change [1]	log2 fold change [2]	log2 fold change [3]	log2 fold change [4]	log2 fold change [5]	log2 fold change [6]	log2 fold change [7]	log2 fold change [8]	log2 fold change [9]	log2 fold change [10]	log2 fold change [11]	log2 fold change [12]	log2 fold change [13]	log2 fold change [14]	log2 fold change [15]	log2 fold change [16]	log2 fold change [17]	log2 fold change [18]	log2 fold change [19]	log2 fold change [20]
NCAPH (UniProt Q15003)	0.006	0.016	-0.002	-0.031	-0.013	0.003	-0.001	-0.003	0.012	0.011	-0.015	0.001	0.012	-0.046	-0.044	0.027	-0.057	-0.035	-0.016	0.015
NAA38 isoform 2 (UniProt Q9BRA0)	0.015	-0.012	-0.02	-0.015	-0.014	0.052	-0.017	-0.028	0.022	-0.029	0.049	0.014	0.09	-0.012	0.025	0.04	-0.461 (active)	0.201	0.042	-0.079
OPA1 isoform 2 (UniProt O60313)	-0.001	0.006	-0.004	-0.036	-0.035	0.031	0.026	0.024	0.046	0.02	0.022	0.029	0.024	-0.057	-0.033	0.037	-0.016	-0.192	0.007	0.014
NR3C1 isoform 3 (UniProt P04150)	-0.168	-0.019	-0.076	0.04	0.008	-0.031	0.104	0.024	-0.033	0.055	-0.138	0.027	-0.385	-0.086	-0.046	0.001	0.07	-0.081	0.072	-0.016
NFATC1 (UniProt O95644)	0.011	0.06	-0.004	-0.067	-0.038	0.031	-0.047	0.094	-0.015	-0.052	0.004	0.058	-0.015	0.001	0	0.007	-0.118	0.064	0.042	0
MSH3 (UniProt P20585)	0	-0.017	0.024	-0.037	-0.039	0.023	-0.025	-0.018	-0.007	-0.005	-0.004	0.048	-0.001	0.036	-0.031	-0.034	-0.025	0.031	0.038	0.039
NUP210 (UniProt Q8TEM1)	-0.029	-0.01	-0.011	-0.075	-0.005	0.024	-0.017	-0.005	-0.027	-0.012	-0.009	0.048	0.072	-0.004	0.006	0.036	0.012	-0.015	0.029	-0.004
NACC1 (UniProt Q96RE7)	-0.015	-0.001	0.009	-0.003	-0.014	0.039	-0.016	-0.022	0.009	-0.022	-0.039	-0.003	0.039	-0.027	0.008	0.004	-0.059	-0.003	-0.016	0.034
MTOR (UniProt P42345)	-0.016	0.001	0.018	-0.005	-0.043	0.02	0.019	0.031	0.058	-0.013	0.026	0.015	0.052	-0.045	-0.044	-0.006	-0.04	-0.031	0.005	0.03
MYOM1 (UniProt P52179)	-0.017	0.016	0.254	0.026	-0.017	0.011	-0.156	0.052	-0.083	-0.025	0.015	-0.082	0.021	0.049	0.123	-0.356	-0.185	0.088	-0.086	-0.163
NMRAL1 (UniProt Q9HBL8)	0.122	0.021	0.06	0.012	-0.03	0.047	-0.048	-0.01	-0.016	0	-0.03	-0.023	0.178	0.045	-0.046	0.045	-0.092	0.053	0.011	-0.034
NFKBIB (UniProt Q15653)	-0.034	-0.037	0.048	-0.008	-0.029	-0.012	0	0.033	0.06	-0.037	-0.058	0.041	-0.059	0.099	0.068	-0.054	-0.535 (active)	0.096	-0.013	-0.002
NFATC2IP (UniProt Q8NCF5)	0.015	-0.037	0	-0.052	0.01	-0.021	-0.019	-0.047	0.013	0.011	-0.024	0.069	0.041	0.033	0.006	0	0.076	-0.031	0.003	-0.004
MRPS31 (UniProt Q92665)	-0.01	-0.039	-0.006	-0.006	0	-0.01	-0.071	-0.006	-0.022	-0.006	0.043	-0.001	-0.011	0.041	-0.004	-0.026	-0.046	0.034	0.014	0.021
NOB1 (UniProt Q9ULX3)	-0.005	0.018	-0.028	0.014	0.013	-0.001	-0.046	0.03	0.019	0.004	-0.002	0.032	-0.053	-0.045	-0.02	-0.003	0.274 (active)	-0.102	0.018	-0.009
NTMT1 (UniProt Q9BV86)	-0.025	0.022	-0.025	-0.018	0	-0.005	-0.01	-0.008	0.047	0.01	0.023	0.026	0.026	-0.029	-0.024	0.015	0.055	-0.101	0.008	0.056
